Screens: PubChem, National Center for Advancing Translational Sciences (NCATS)
TRb SRC2 PPI: qHTS for Inhibitors of the Interaction of Thyroid Hormone Receptor and Steroid Receptor Coregulator 2. 280,000 compounds, 0.065% hits. Potency, µM (highest dose often 106 µM), hits mostly inhibitors. AID 1469, 2008. TRbeta-SRC2 peptide binding, fluorescence polarization; receptor liganded with 1 µM T3; also: nearly all actives have a fitted effect of over 50% in size
Target sequence (P10828 whole entry, looked up): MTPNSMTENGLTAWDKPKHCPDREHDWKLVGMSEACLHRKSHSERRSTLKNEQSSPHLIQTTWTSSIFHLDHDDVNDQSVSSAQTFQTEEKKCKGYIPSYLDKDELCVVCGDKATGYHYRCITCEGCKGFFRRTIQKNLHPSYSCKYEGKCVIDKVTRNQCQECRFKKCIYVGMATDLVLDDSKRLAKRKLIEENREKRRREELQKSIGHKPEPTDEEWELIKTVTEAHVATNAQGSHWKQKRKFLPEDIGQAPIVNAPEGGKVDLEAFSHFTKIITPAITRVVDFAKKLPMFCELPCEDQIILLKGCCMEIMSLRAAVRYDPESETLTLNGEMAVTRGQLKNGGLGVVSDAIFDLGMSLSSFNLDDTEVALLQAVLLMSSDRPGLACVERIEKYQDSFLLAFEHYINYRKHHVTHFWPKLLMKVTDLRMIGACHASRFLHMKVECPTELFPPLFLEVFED
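Quantitative HTS by FP: 0.6 uM TRb LBD, 20 nM labeled SRC2 20-mer, 1 uM T3, 5% DMSO; 5 hr ambient incubation; % activity per concentration and potencies from concentration series.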
Tau fibril ThT: qHTS for Inhibitors of Tau Fibril Formation, Thioflavin T Binding. Microtubule-associated protein tau (Homo sapiens), P10636. recombinant tau K18 P301L, heparin-induced fibrillization, ThT fluorescence. Potency, µM (highest dose often 57.4 µM), hits mostly inhibitors. 270,000 compounds, 2.1% hits. AID 1460, 2008; also: nearly all actives have a fitted effect of over 55% in size
Target sequence (P10636 561-689 P618L limits assumed): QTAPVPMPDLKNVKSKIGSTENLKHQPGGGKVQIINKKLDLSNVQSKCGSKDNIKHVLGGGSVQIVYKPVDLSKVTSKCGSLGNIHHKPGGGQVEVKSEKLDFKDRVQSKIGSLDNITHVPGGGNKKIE
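Using a mix of unlabeled (15 uM) and Alexa 594-labeled (0.24 uM) tau K18 P301L, heparin-triggered fibrillization over 6 hr at 37 C was scored by ThT fluorescence.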
Tau fibril FP: qHTS for Inhibitors of Tau Fibril Formation, Fluorescence Polarization. AID 1468, 2008. K18 P301L tau heparin fibrillization, Alexa594 FP, 6 h. 280,000 compounds, 0.39% hits. Microtubule-associated protein tau (Homo sapiens), P10636. Potency, µM (titrated, usually from 57.7 µM), usual class: inhibitors; also: nearly all actives have a fitted effect of over 55% in size
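Human tau K18 […] P301L fragment, 15 uM unlabeled plus 0.24 uM Alexa 594-labeled tau (final), with compound and 20 uM heparin in 100 mM sodium acetate pH 7; 6 hr at 37 C, then Alexa 594 FP read.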
TexasRed fluor: Total Fluorescence Counterscreen for Inhibitors of the Interaction of Thyroid Hormone Receptor and Steroid Receptor Coregulator 2 | TRb/SRC2 Texas Red total fluorescence interference | Potency, µM (series often up to 106 µM) | 280,000 compounds, 0.29% hits | AID 1479, 2009; active = well fitted curve in either direction with a large enough effect; inconclusive = small, poorly fitted or top-dose-only effect
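Human TRb ligand-binding domain at 0.6 uM with 20 nM Texas Red SRC2 peptide in Tris buffer containing 1 uM T3 and 5% DMSO, incubated with compound 5 h at ambient temperature. Total fluorescence (555/632 nm) calculated as parallel + 2 × perpendicular.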
Tau fluor counter: Counterscreen qHTS for Inhibitors of Tau Fibril Formation, Fluorescence Polarization. 280,000 compounds, 0.93% hits. AID 1463, 2008. Potency, µM (top dose mostly 57.7 µM). tau K18 P301L (four-repeat tau fragment) Alexa594 fluorescence, heparin fibrillization; also: nearly all actives have a fitted effect of over 55% in size
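Human K18 P301L tau (15 uM unlabeled plus 0.24 uM Alexa 594-labeled, final) in 100 mM sodium acetate pH 7 was mixed with compound and 20 uM heparin and incubated 6 hr at 37 C.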
Numbers stand for hits; [ ] = dose if it differs, or a comment. This is a sample that favours compounds with a hit; in the whole collection about 3% have one here. Unless noted, calls follow the shape of the dose curve; as a rule, active = well fitted curve in the direction sought with a large enough effect; inconclusive = small, poorly fitted or top-dose-only effect, or another doubt; inactive = no such curve, though single readings can be large; an effect the other way counts as inactive or inconclusive.

Results for Cn1nc([N+](=O)[O-])c(C(C#N)c2ccccn2)c(Cl)c1=O (configuration not stated) ?
TRb SRC2 PPI: inactive; Tau fibril ThT: 8.9µM; Tau fibril FP: inconclusive; TexasRed fluor: inactive; Tau fluor counter: 13µM[quencher]

Results for Cc1cc([N+](=O)[O-])nn1CCCC(=O)Nc1cc(Oc2ccccc2)cc([N+](=O)[O-])c1 ?
TRb SRC2 PPI: inactive; Tau fibril ThT: inactive; Tau fibril FP: inactive; TexasRed fluor: inactive; Tau fluor counter: 10µM[quencher]

How did NC(=O)c1c(NC(=O)c2cc(-c3ccc(F)cc3)on2)sc2c1CCCC2 do in these assays?
TRb SRC2 PPI: inactive; Tau fibril ThT: 32µM; Tau fibril FP: inconclusive; TexasRed fluor: inactive; Tau fluor counter: inactive

Results for COc1ccc2oc(=O)c(-c3nc(C)cs3)cc2c1 ?
TRb SRC2 PPI: inactive; Tau fibril ThT: inconclusive; Tau fibril FP: inactive; TexasRed fluor: inactive; Tau fluor counter: inactive

Results for N#CC(C#N)=C(N)/C(C#N)=C/c1ccc2[nH]ccc2c1 ?
TRb SRC2 PPI: inactive; Tau fibril ThT: 14.1µM; Tau fibril FP: inactive; TexasRed fluor: inactive; Tau fluor counter: inconclusive

How did COC(=O)c1sc(-c2ccccc2)cc1NC(=O)Nc1ccc(F)cc1 do in these assays?
TRb SRC2 PPI: inactive; Tau fibril ThT: inactive; Tau fibril FP: 17.8µM; TexasRed fluor: inactive; Tau fluor counter: inconclusive

What do the screens show for `CCC(=O)N1CCc2cc(CNC(=O)Nc3ccc(OC)cc3OC)ccc21`?
TRb SRC2 PPI: inactive; Tau fibril ThT: inconclusive; Tau fibril FP: inactive; TexasRed fluor: inactive; Tau fluor counter: inactive

What do the screens show for `CC(C)(C)C(O)/C(=C\c1ccc(Cl)cc1)n1cncn1` (configuration not stated)?
TRb SRC2 PPI: inactive; TexasRed fluor: inactive

What do the screens show for `CC(=O)N1CCc2cc(S(=O)(=O)NC(Cc3ccccc3)C(=O)Nc3ccc(C)cc3C)ccc21` (configuration not stated)?
TRb SRC2 PPI: inactive; Tau fibril ThT: inactive; Tau fibril FP: inactive; TexasRed fluor: inactive; Tau fluor counter: inactive

Results for Cc1ccc2nc(-c3ccccc3O)c(Nc3ccc4c(c3)OCCO4)n2c1 ?
TRb SRC2 PPI: inactive; Tau fibril ThT: inconclusive; Tau fibril FP: inactive; TexasRed fluor: inactive; Tau fluor counter: 7.1µM[quencher]

How did NS(=O)(=O)c1ccc(Nc2nc(-c3cccc([N+](=O)[O-])c3)cs2)cc1 do in these assays?
TRb SRC2 PPI: inactive; Tau fibril ThT: inconclusive; Tau fibril FP: inactive; TexasRed fluor: inactive; Tau fluor counter: inconclusive

What do the screens show for `CN1/C(=C\C(=O)Nc2ccc(Cl)cc2)C(C)(C)c2ccccc21`?
TRb SRC2 PPI: inactive; Tau fibril ThT: inconclusive; Tau fibril FP: inactive; TexasRed fluor: inactive; Tau fluor counter: 12.6µM[quencher]

Results for O=C(/C=C/c1ccc2c(c1)OCO2)c1ccccc1 ?
TRb SRC2 PPI: inactive; Tau fibril ThT: inactive; Tau fibril FP: inactive; TexasRed fluor: inactive; Tau fluor counter: inactive

What do the screens show for `CN1/C(=C/C(=S)NC(=O)C2(C)CC2(Cl)Cl)C(C)(C)c2ccccc21` (configuration not stated)?
TRb SRC2 PPI: inactive; Tau fibril ThT: 12.6µM; Tau fibril FP: inactive; TexasRed fluor: inactive; Tau fluor counter: inactive

Results for COc1ccc(CNC(=O)C(C)N2Cc3ccccc3C2=O)cc1 (configuration not stated) ?
TRb SRC2 PPI: inactive; Tau fibril ThT: inactive; Tau fibril FP: inactive; TexasRed fluor: inactive; Tau fluor counter: inactive

Results for O=C(Nc1cccc([N+](=O)[O-])c1)Nc1ccc2c(c1)OCCO2 ?
TRb SRC2 PPI: inactive; Tau fibril ThT: inconclusive; Tau fibril FP: inactive; TexasRed fluor: inactive; Tau fluor counter: 14µM[quencher]

What do the screens show for `COc1cc2c(cc1OC)C1C(=O)c3c(O)cc4c(c3OC1CO2)C=CC(C)(C)O4` (configuration not stated)?
TRb SRC2 PPI: inactive; Tau fibril ThT: inconclusive; Tau fibril FP: inactive; TexasRed fluor: inactive; Tau fluor counter: inconclusive

Results for COc1ccc(-c2cc(-c3cc(OC)ccc3O)[nH]n2)cc1 ?
TRb SRC2 PPI: inactive; Tau fibril ThT: inconclusive; Tau fibril FP: inactive; TexasRed fluor: inactive; Tau fluor counter: 16µM[quencher]

How did CCOC(=O)c1cnc2ccc(C)cc2c1Nc1ccc(N2CCOCC2)cc1 do in these assays?
TRb SRC2 PPI: inactive; Tau fibril ThT: 28µM; Tau fibril FP: inconclusive; TexasRed fluor: inactive; Tau fluor counter: inconclusive

How did O=C(CNc1ccc2ccccc2c1)N/N=C/C=C/c1cccc([N+](=O)[O-])c1 do in these assays?
TRb SRC2 PPI: inactive; Tau fibril ThT: inconclusive; Tau fibril FP: inactive; TexasRed fluor: inactive; Tau fluor counter: 7.1µM[quencher]

Results for CCc1ccc(NS(=O)(=O)c2ccc3[nH]c4c(c3c2)CCCCCC4)cc1 ?
TRb SRC2 PPI: inactive; Tau fibril ThT: inactive; Tau fibril FP: inconclusive; TexasRed fluor: inactive; Tau fluor counter: inconclusive

How did COc1cccc(C(=O)NCCSc2c(C)[nH]c3ccccc23)c1OC do in these assays?
TRb SRC2 PPI: inactive; Tau fibril FP: inactive; TexasRed fluor: inactive; Tau fluor counter: inconclusive

Results for CCOC(=O)c1ccc(NS(=O)(=O)c2ccc3c(c2)n(C)c(=O)n3C)cc1 ?
TRb SRC2 PPI: inactive; Tau fibril ThT: inactive; Tau fibril FP: inactive; TexasRed fluor: inactive; Tau fluor counter: inactive

What do the screens show for `O=c1oc2ccc3ccccc3c2cc1-c1nnc(Nc2ccccc2F)s1`?
TRb SRC2 PPI: inactive; Tau fibril ThT: inconclusive; Tau fibril FP: inactive; TexasRed fluor: inactive; Tau fluor counter: inactive

Results for N=C1/C(=C/c2cccn2-c2ccc([N+](=O)[O-])cc2)C(=O)N=C2SC=CN12 ?
TRb SRC2 PPI: inactive; Tau fibril ThT: inactive; Tau fibril FP: inactive; TexasRed fluor: inactive; Tau fluor counter: inactive

What do the screens show for `Cc1cc([N+](=O)[O-])nn1CCCC(=O)Nc1cc(Oc2ccc(F)cc2)cc([N+](=O)[O-])c1`?
TRb SRC2 PPI: inactive; Tau fibril ThT: inactive; Tau fibril FP: inactive; TexasRed fluor: inactive; Tau fluor counter: inactive

Results for C=Cc1ccccc1Cl ?
TRb SRC2 PPI: inactive; TexasRed fluor: inactive

Results for CCCn1nc([N+](=O)[O-])c(C(C#N)c2nc3ccccc3o2)c(Cl)c1=O (configuration not stated) ?
TRb SRC2 PPI: inactive; Tau fibril ThT: 7.1µM; Tau fibril FP: inconclusive; TexasRed fluor: inactive; Tau fluor counter: 14µM[quencher]

Results for CC1C/C(=C\c2cccnc2)C(=O)/C(=C/c2cccnc2)C1 (configuration not stated) ?
TRb SRC2 PPI: inactive; Tau fibril ThT: 7.1µM; Tau fibril FP: inconclusive; TexasRed fluor: inactive; Tau fluor counter: inactive

Results for O=c1cc(-c2ccc(O)cc2)oc2cc(O)cc(O)c12 ?
TRb SRC2 PPI: inconclusive; Tau fibril ThT: 16µM; Tau fibril FP: inconclusive; TexasRed fluor: inconclusive; Tau fluor counter: inconclusive
